29 compounds from PubChem BioAssay (EPA / NIEHS) can be followed below.

Experiment [1] in a line: CCTE_Simmons_MITO_basal_resp_rate: CCTE's HepG2 Seahorse XF Respirometric Screening Assay at Basal Respiratory State, Simmons Lab (AID 2284001). The following applies: actives raise or lower the signal. An outline of the steps: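 HepG2 oxygen consumption on Seahorse XF96 after compound injection, 7 concentrations 125 nM–100 uM final, reads every 6 min over 72 min. Triplicate biological replicates; bidirectional fit vs DMSO; fenpyroximate and 2,4-dinitrophenol controls.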

Experiment [2] is described as follows: CCTE_Simmons_MITO_max_resp_rate: CCTE's HepG2 Seahorse XF Respirometric Screening Assay at Maximal Respiratory State [uncoupled], Simmons Lab (AID 2284002). To be noted: actives raise or lower the signal. An outline of the steps: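 HepG2 oxygen consumption measured on Seahorse XF after FCCP uncoupling, following test compound injection; 7 concentrations from 125 nM to 100 uM final. Readings every 6 min over 72 min, three biological replicates; bidirectional fit versus DMSO.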

Experiment [3] can be described thus: CCTE_Simmons_MITO_inhib_resp_rate: CCTE's HepG2 Seahorse XF Respirometric Screening Assay at Inhibited Respiratory State [full ETC block], Simmons Lab (AID 2284006). To be noted: actives raise or lower the signal. In outline: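 Inhibited respiration was taken as HepG2 oxygen consumption after rotenone/antimycin A, which followed test-compound and FCCP injections. Chemicals were tested at seven final concentrations from 125 nM to 100 uM. Activity was fitted bidirectionally relative to DMSO.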

The nature of experiment [4]: CCTE_Simmons_MITO_viability: CellTiter-Glo Viability Assessment for CCTE's HepG2 Seahorse XF Respirometric Screening Assay [post-hoc], Simmons Lab (AID 2284007; active means hit-call score of the fitted dose curve at least 0.9, where 1 is the maximum;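 on AC50: cells exposed to chemical for 90 min before the ATP read; actives lower ATP signal relative to DMSO baseline meaning reduced viability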). An outline of the steps:
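HepG2 cells; test chemical 7 conc. (125 nM–100 uM final) × 90 min; then luminescent ATP detection. DMSO vehicle. Positive control dichlone, 8 conc. from 10 nM to 100 uM final. Loss-of-signal endpoint.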
A general note: In ATP-based viability assays light output follows the ATP content of the culture.

A short description of experiment [5]: CCTE_Shafer_MEA_acute_firing_rate_mean: CCTE's Neural Acute Assay for Mean Firing Rate, Shafer Lab (AID 2284009).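 Further: analyzed for loss of signal so actives lower firing rate relative to DMSO.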 An outline of the steps: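 Rat primary cortical neurons on 48-well MEA plates, dosed at 0.03-40 uM on DIV 13 or 15; 40 min spontaneous activity recorded at 37 C before and after compound. Spike rate per electrode averaged per well, expressed as percent change from baseline.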

Experiment [6] in a line: CCTE_Harrill_HTTr_Viability_MCF7: CCTE's 6-hour Cell Viability Assessment for the High-Throughput Transcriptomics (HTTr) Platform, in MCF-7 cells cultured in DMEM + 10% fetal bovine serum, Harrill Lab (AID 2284010). An outline of the steps:
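Viability measured through PI dye exclusion by high-content imaging at 6 h post-dosing.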

Experiment [7] relates to DIO1 (gene 1733). The experiment is described as follows: CCTE_GLTED_hDIO1: CCTE's human Deiodinase 1 (DIO1) Inhibition Assay, Great Lakes Toxicology and Ecology Division (GLTED) Lab (AID 2283987; active means hit-call score of the fitted dose curve at least 0.9, where 1 is the maximum;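 further: isolated human DIO1 enzyme in a cell-free setup rather than cells; enzyme activity read as free iodide liberated from substrate via Sandell-Kolthoff colorimetry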). In outline:
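Cell-free human DIO1 enzyme incubated 3 h with test chemical; iodide freed from substrate then measured by Sandell-Kolthoff absorbance. Run in triplicate; loss of signal relative to DMSO taken as inhibition.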

For experiment [8], the target named is Nucleoli Translocation, AR (gene 367) (UniProt P10275). The experiment is described as follows: UPITT_HCI_U2OS_AR_TIF2_Nucleoli_Antagonist: University of Pittsburgh U2OS Androgen Receptor-Transcriptional Intermediary Factor 2 (AR-TIF2) Antagonism High Content Imaging Assay for Nucleoli Translocation (AID 2283997; active means hit-call score of the fitted dose curve at least 0.9, where 1 is the maximum). An outline of the steps:
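U2OS cells co-expressing red-fluorescent-tagged human AR and green-fluorescent-tagged TIF2, imaged by high-content microscopy for nucleolar red fluorescence. Antagonist mode against DHT; primary screen at 20 uM final (0.2% DMSO).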

Experiment [9] has the same target. The experiment is described as follows: UPITT_HCI_U2OS_AR_TIF2_Nucleoli_Agonist: University of Pittsburgh U2OS Androgen Receptor-Transcriptional Intermediary Factor 2 (AR-TIF2) Agonism High Content Imaging Assay for Nucleoli Translocation (AID 2283998; active means hit-call score of the fitted dose curve at least 0.9, where 1 is the maximum). In outline:
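U2OS cells expressing RFP-tagged human AR and GFP-tagged TIF2; red fluorescence in nucleoli quantified by high-content imaging. Primary screen at 20 uM final (0.2% DMSO); concentration-response 0.195–50 uM (0.5% DMSO), fitted upward versus DMSO.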

The nature of experiment [10]: CCTE_Harrill_HTTr_Apoptosis_MCF7: CCTE's 6-hour Apoptosis Assessment for the High-Throughput Transcriptomics (HTTr) Platform, in MCF-7 cells cultured in DMEM + 10% fetal bovine serum, Harrill Lab (AID 2284011). An outline of the steps:
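MCF-7 cells in DMEM + 10% FBS exposed 6 h to chemicals over an eight-point dilution series. Caspase-3/7 activation imaged by high-content CellEvent Green staining; fitted bidirectionally versus DMSO.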

Where “and” joins values, the source holds several entries; their conditions need not be identical. Equal entries are not always repeated. Results filed as inconclusive are left out. A structure can be active in one record and inactive in another. Calls of active or inactive are those of the source. How the source made its calls, unless noted: active means hit-call score of the fitted dose curve at least 0.9, where 1 is the maximum; inactive means score below 0.9.

Nucleoli Translocation, AR (gene 367), sequence (P10275 whole entry, looked up): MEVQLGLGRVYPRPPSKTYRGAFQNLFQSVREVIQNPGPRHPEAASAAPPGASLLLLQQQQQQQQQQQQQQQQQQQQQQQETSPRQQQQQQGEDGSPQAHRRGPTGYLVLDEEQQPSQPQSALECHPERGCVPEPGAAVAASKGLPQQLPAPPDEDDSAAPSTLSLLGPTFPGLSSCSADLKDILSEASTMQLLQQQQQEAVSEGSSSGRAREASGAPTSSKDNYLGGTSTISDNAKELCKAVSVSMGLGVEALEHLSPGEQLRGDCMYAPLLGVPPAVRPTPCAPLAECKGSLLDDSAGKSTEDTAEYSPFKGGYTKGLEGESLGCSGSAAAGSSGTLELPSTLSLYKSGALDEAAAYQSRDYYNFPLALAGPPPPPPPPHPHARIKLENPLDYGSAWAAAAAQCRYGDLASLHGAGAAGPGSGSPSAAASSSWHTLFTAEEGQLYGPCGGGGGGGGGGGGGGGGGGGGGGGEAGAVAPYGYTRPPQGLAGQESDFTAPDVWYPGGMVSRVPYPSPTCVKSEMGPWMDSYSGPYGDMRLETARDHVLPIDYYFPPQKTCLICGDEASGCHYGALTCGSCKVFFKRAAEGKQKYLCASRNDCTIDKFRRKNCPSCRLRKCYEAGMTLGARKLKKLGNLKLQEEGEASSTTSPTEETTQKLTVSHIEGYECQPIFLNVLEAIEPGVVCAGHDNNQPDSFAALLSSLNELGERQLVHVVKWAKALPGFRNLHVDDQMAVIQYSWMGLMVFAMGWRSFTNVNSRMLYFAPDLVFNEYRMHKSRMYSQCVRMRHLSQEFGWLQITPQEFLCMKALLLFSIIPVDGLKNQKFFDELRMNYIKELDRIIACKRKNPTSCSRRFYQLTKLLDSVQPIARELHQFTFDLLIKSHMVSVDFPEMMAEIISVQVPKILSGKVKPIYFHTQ

For the compound `C=CCC1=C(C)C(OC(=O)C2C(C=C(C)C)C2(C)C)CC1=O` (stereo unspecified), the AC50 in experiment [1] was 34.7 µM (active) and 46.9 µM (active); in experiment [2], 36.2 µM (active) and 53.5 µM (active); in [3] it was 26 µM (active) and 42.3 µM (active); in experiment [4], 5.17 µM (active). The outcome in [4], in [5] and in [6] was inactive.

As to `CCc1nn(C)c(C(=O)NCc2ccc(C(C)(C)C)cc2)c1Cl`, the AC50 in [1] is 0.928 µM (active); in experiment [2] it was 0.496 µM (active); in [4], 0.217 µM (active). The outcome in [3] and in [6] was inactive.

Regarding `Cc1ccc(-c2c(Cl)nc(C#N)n2S(=O)(=O)N(C)C)cc1`, the figures for the AC50 in [7], in experiment [1] and in experiment [2] were 43.7 µM (active), 0.982 µM (active) and 34 µM (active), respectively. For the same compound, the outcome in experiment [8], in [9], in experiment [3], in [4], in experiment [5] and in experiment [6] was inactive. Further, the result in experiment [10] was inactive.

Turning to `CC(C)(C)c1ccc(CSc2cnn(C(C)(C)C)c(=O)c2Cl)cc1`, the AC50 in experiment [1] is 0.96 µM (active); in experiment [2], 0.655 µM (active); in [3], 0.359 µM (active); in experiment [4], 0.411 µM (active); in experiment [5], 24.9 nM (active). In addition, in experiment [6], the outcome was inactive.

For `O=C(Nc1ccccc1)Nc1ccnc(Cl)c1`, the concentration at half-maximal activity (AC50) was 84.5 µM (active) in [9], 72.3 µM (active) in experiment [1] and 50 µM (active) in experiment [2]. The outcome in experiment [3], in experiment [4] and in experiment [6] was inactive.

With `CCCN(CCC)c1c([N+](=O)[O-])cc(S(N)(=O)=O)cc1[N+](=O)[O-]`, the concentration at half-maximal activity (AC50) in [7] was 166 µM (active) [middle of 7 runs]; in [1], 30.7 µM (active); in [2], 34 µM (active); in experiment [5] it was 4910 nM (active). Moreover, the result in experiment [1], in experiment [2], in experiment [3], in experiment [4] and in [6] was inactive.

As to `CN(C)C(=S)SSC(=S)N(C)C`, the AC50 in experiment [8] was 12.6 µM (active). For the same compound, the compound was classed as inactive in experiment [9] and in experiment [6].

`CS/C(C)=N/OC(=O)N(C)SN(C)C(=O)O/N=C(\C)SC`: the AC50 in experiment [8] was 21.7 µM (active); in experiment [9], 70.8 µM (active). Further, the outcome in experiment [5], in [6] and in experiment [10] was inactive.

With `CC1=C(C(=O)Nc2ccccc2)SCCO1`, the compound was classed as inactive in experiment [8], in experiment [2], in experiment [3], in experiment [6] and in [10].

On to `CCOC(=O)CC(SP(=S)(OC)OC)C(=O)OCC` (stereo unspecified), for which, in experiment [8], the AC50 is 50 µM (active). Further, in [6], the outcome was inactive.

For `N#CC(CCc1ccc(Cl)cc1)(Cn1cncn1)c1ccccc1` (stereo unspecified), the result in experiment [8], in experiment [9], in experiment [1], in [2], in [3] and in [4] was inactive. The result in experiment [5] and in experiment [6] was inactive.

As to `CCCC1COC(Cn2cncn2)(c2ccc(Cl)cc2Cl)O1` (stereo unspecified), the AC50 in experiment [9] is 92.8 µM (active); in experiment [1] it was 18.4 µM (active); in experiment [2], 33.7 µM (active); in experiment [4], 26.5 µM (active). Moreover, the compound was called inactive in [3], in experiment [5] and in experiment [6].

On to `CCON=C(CC)C1=C(O)CC(c2c(C)cc(C)cc2C)CC1=O` (stereo unspecified), for which the call in [8] and in experiment [6] was inactive.

For the compound `N#Cc1cc(Br)c(O)c(Br)c1`, the compound was classed as inactive in [8], in experiment [2], in [3], in experiment [6] and in [10]. Moreover, the AC50 in experiment [1] was 9.69 µM (active); in experiment [4] it was 10.8 µM (active).

Take `CC1COC(Cn2cncn2)(c2ccc(Oc3ccc(Cl)cc3)cc2Cl)O1` (stereo unspecified): the AC50 in experiment [1] was 6.1 µM (active); in experiment [2] it was 6.64 µM (active); in experiment [3] it was 6.05 µM (active); in experiment [5], 3530 nM (active). Also, the compound was classed as inactive in [4] and in experiment [6].

Turning to `OC(c1ccc(Cl)cc1)(c1cncnc1)c1ccccc1Cl` (stereo unspecified), the result in experiment [1], in [2], in [3], in experiment [4] and in experiment [6] was inactive. The AC50 in experiment [5] was 803 nM (active).

As for `CON(C)C(=O)Nc1ccc(Cl)c(Cl)c1`, the AC50 in experiment [1] is 26.8 µM (active). For the same compound, the call in experiment [2], in experiment [3], in experiment [4], in experiment [5], in [6] and in experiment [10] was inactive.

In the case of `COP(=S)(OC)Oc1nc(Cl)c(Cl)cc1Cl`, the call in [1], in experiment [2], in experiment [3], in experiment [5], in [6] and in experiment [10] was inactive. In [4], the AC50 was 19.8 µM (active).

For `CCCCNC(=O)OCC#CI`, the AC50 was 14.3 µM (active) in experiment [1], 91.7 µM (active) in experiment [2] and 10200 nM (active) in experiment [5]. Also, the compound was called inactive in experiment [3], in experiment [4] and in experiment [6].

For the compound `CC(C)Oc1cc(-n2nc(C(C)(C)C)oc2=O)c(Cl)cc1Cl`, the compound was called inactive in experiment [8], in experiment [9], in [1], in [2], in experiment [3] and in experiment [4]. The compound was classed as inactive in experiment [5], in experiment [6] and in experiment [10].

`N#Cc1nn(-c2c(Cl)cc(C(F)(F)F)cc2Cl)c(N)c1S(=O)C(F)(F)F` (stereo unspecified): the AC50 was 50.6 µM (active) in [7]; 10.3 µM (active) and 9.11 µM (active) in experiment [5]. Also, the compound was called inactive in experiment [8], in experiment [9], in experiment [1], in [2], in [3] and in experiment [4]. Further, the result in [6] was inactive.

Regarding `CO/C=C(/C(=O)OC)c1ccccc1Oc1cc(Oc2ccccc2C#N)ncn1`, the compound was classed as inactive in experiment [8], in experiment [4], in experiment [5], in experiment [6] and in experiment [10]. The AC50 in [1] is 9.66 µM (active) and 9.17 µM (active); in [2], 6.48 µM (active) and 5.12 µM (active); in [3], 17.9 µM (active) and 8.88 µM (active).

On to `CCCCNC(=O)n1c(NC(=O)OC)nc2ccccc21`, for which the outcome in experiment [8], in experiment [9] and in [6] was inactive.

As to `COC(=O)N(OC)c1ccccc1COc1ccn(-c2ccc(Cl)cc2)n1`, the AC50 in [1] is 2.05 µM (active); in experiment [2] it was 1.7 µM (active); in [3] it was 1.69 µM (active); in experiment [5] it was 78.3 nM (active). For the same compound, the call in [4], in experiment [6] and in experiment [10] was inactive.

On to `Cc1cc(Cl)ccc1OCC(=O)O`, for which the compound was called inactive in experiment [9] and in [6].

As to `COc1nc(NC(C)C)nc(NC(C)C)n1`, the outcome in experiment [4] was inactive.

Turning to `C=CCC1=C(C)[C@@H](OC(=O)[C@@H]2[C@@H](C=C(C)C)C2(C)C)CC1=O`, the outcome in experiment [4] was inactive.

Take `Fc1ccc(Oc2ccnc3cc(Cl)cc(Cl)c23)cc1`: the result in experiment [10] was inactive.

As to `COc1ccc(C(c2ccc(OC)cc2)C(Cl)(Cl)Cl)cc1`, the outcome in experiment [10] was inactive.

Usually AC50 stands for the concentration giving half of the maximal activity seen.
